The source made the active and inactive calls. Calls come from the whole dose curve; as a rule, active = well fitted curve in the direction sought with a large enough effect in the repeat runs; inconclusive = weak or mixed curves; inactive = flat fitted curve, though single readings scatter.

The source of these data is PubChem BioAssay (Tox21).
% is set by controls: 0 for no effect and ±100 for the full control effect.

The experiment is described as follows: qHTS assay to test for compound auto fluorescence at 535 nm (green) in HepG2 cells (AID 720675). The conditions noted are these: green autofluorescence 485/535 nm, 1 h; series mostly up to 91.3 µM; fluorescence, % of fluorescein control: at the top concentration. An excerpt:
National Center for Advancing Translational Sciences [NCATS]
NIH Chemical Genomics Center [NCGC]
U.S. Environmental Protection Agency [EPA]
National Institutes of Environmental Health Sciences [NIEHS]
National Toxicology Program [NTP]
U.S. Food and Drug Administration [FDA]
Compound auto fluorescence often interferes with screening of the compound library against various biological targets and signaling pathways. Some of these compounds may have fluorophoric properties. Such properties may interfere with the assay outputs resulting in false positives and/or negatives. To decrease such complications and ensure the compound activities are relevant in terms of biological response, the Tox21 10K compound library was screened for auto fluorescence.
From the fluorophores used as reporter signals in our screening assays, the auto fluorescence equivalencies of compounds against three fluorophores have been evaluated: Triamterene, Fluorescein and Rose Bengal sodium for blue, green and red fluorescence, respectively. The fluorescence intensities were measured using Excitation/Emission wavelengths at 405/460nm, 485/535nm and 540/590nm for blue, green and red labels, respectively. This assay includes the green fluorescence data.
Tox21 Assay Protocol Summary:
2,000 HepG2 cells in 5 uL of culture medium (MEM containing 10% FBS) per well were dispensed into black wall/clear bottom 1536-well plates using a Multidrop Combi Dispenser (ThermoFisher Scientific, Waltham, MA). The assay plates were incubated overnight at 37 C to allow cell attachment to the well bottom, followed by the transfer of 23 nL compound or DMSO vehicle by a pintool work station (Kalypsys , San Diego, CA). After the assay plates were incubated for 1 hr at 37 C and 5% CO2, fluorescence intensities in the assay plates were measured by an Envision (PerkinElmer, Shelton, CT) plate reader using three labels for measuring blue, green and red fluorescence at […] 460, 535 and 590 nm respectively.
(In general: Quantitative high-throughput screening tests each substance at several concentrations.)
As for `O=C(CCCCCCC(=O)Nc1ccccc1)NO`, the outcome was inactive.

As for `Nc1ccc(C(=O)OCCCOC(=O)c2ccc(N)cc2)cc1`, the “fluorescence, % of fluorescein control” value was 0.186% (inactive).

Consider `Nc1ccc(S(=O)(=O)O)c(N)c1`, for which the “fluorescence, % of fluorescein control” value was 1.28% (inactive).

Take `COCc1c(C(C)C)nc(C(C)C)c(/C=C/[C@@H](O)C[C@@H](O)CC(=O)O)c1-c1ccc(F)cc1`: the “fluorescence, % of fluorescein control” value is -0.0527% [at 46 µM] (inactive).

Regarding `CCc1cccc(N(C)C(N)=Nc2cccc3ccccc23)c1`, the “fluorescence, % of fluorescein control” value is 0.0129% [at 46 µM] (inactive).

For the compound `CC(=O)Oc1ccc2c(c1)CC[C@@H]1[C@@H]2CC[C@]2(C)[C@@H](O)CC[C@@H]12`, the “fluorescence, % of fluorescein control” value is -0.143% [at 46 µM] (inactive).

For `CC(=O)CC(c1ccc([N+](=O)[O-])cc1)c1c(O)c2ccccc2oc1=O` (stereo not given), the fluorescence, % of fluorescein control is 0.0036% [at 18.6 µM] (inactive).

Turning to `CC(C)(O)c1ccccc1CC[C@@H](SCC1(CC(=O)O)CC1)c1cccc(/C=C/c2ccc3ccc(Cl)cc3n2)c1`, the “fluorescence, % of fluorescein control” value was -0.0737% [at 46 µM] (inactive).

Regarding `CO/N=C1\CN(c2nc3c(cc2F)c(=O)c(C(=O)O)cn3C2CC2)CC1CN` (stereo not given), the “fluorescence, % of fluorescein control” value is -0.0024% [at 46 µM] (inactive).

Consider `C=CC(C)(O)CCCC(C)CCCC(C)CCCC(C)C` (stereo not given), for which the “fluorescence, % of fluorescein control” value is 0.0121% (inactive).

Consider `CCC(=O)Oc1ccc(/C(CC)=C(\CC)c2ccc(OC(=O)CC)cc2)cc1`, for which the “fluorescence, % of fluorescein control” value is -0.0554% (inactive).

For `O=C(O)c1ccc(CO)o1`, the “fluorescence, % of fluorescein control” value is -0.0113% [at 95.7 µM] (inactive).

Turning to `O=C(O)Cc1ccc(-c2ccccc2)cc1`, the fluorescence, % of fluorescein control was -0.0175% [at 18.6 µM] (inactive).

As for `CCOC(=O)/C=C/C(=O)O`, the “fluorescence, % of fluorescein control” value is 0.0456% (inactive).

As to `CC1=CC(=O)CC(C)(C)C1(O)/C=C/C(C)=C\C(=O)O` (stereo not given), the “fluorescence, % of fluorescein control” value is 0.0348% (inactive).

In the case of `CCC(Cc1ccccc1)(C(=O)c1ccc(N2CCOCC2)cc1)N(C)C` (stereo not given), the “fluorescence, % of fluorescein control” value is 0.0546% (inactive).

For the compound `CC(C)CCCC(=O)O`, the “fluorescence, % of fluorescein control” value was -0.107% (inactive).

For `CCCCN(CCCC)C(=S)SSC(=S)N(CCCC)CCCC`, the “fluorescence, % of fluorescein control” value was -0.0991% (inactive).

In the case of `CC(C)C(OC(=O)c1ccccc1)C(C)(C)COC(=O)c1ccccc1` (stereo not given), the “fluorescence, % of fluorescein control” value is 0.0692% (inactive).

Turning to `CCCCCCCCCOC(C)=O`, the “fluorescence, % of fluorescein control” value is -0.0557% (inactive).

As for `CCCCCCCCSCCO`, the “fluorescence, % of fluorescein control” value is -0.0041% (inactive).

With `C[C@]12CCC(=O)C=C1C=C[C@@H]1[C@@H]2CC[C@@]2(C)[C@H]1CC[C@@]21CCC(=O)O1`, the “fluorescence, % of fluorescein control” value was 0.0426% [at 46 µM] (inactive).

In the case of `CNCCCC1c2ccccc2C=Cc2ccccc21`, the fluorescence, % of fluorescein control is -0.0324% [at 18.6 µM] (inactive).

Regarding `NC(=O)Nc1ccc(Cl)cc1`, the “fluorescence, % of fluorescein control” value is 0.0233% (inactive).

For the compound `C=CC(=C)CCCC(C)(C)OC(C)=O`, the “fluorescence, % of fluorescein control” value is 0.0602% (inactive).

For `COCCOC(=O)C1=C(C)NC(C)=C(C(=O)OC/C=C/c2ccccc2)C1c1cccc([N+](=O)[O-])c1` (stereo not given), the “fluorescence, % of fluorescein control” value is 0.148% [at 46 µM] (inactive).

With `O=C(O)C(Cc1cc(I)c(O)c(I)c1)c1ccccc1` (stereo not given), the “fluorescence, % of fluorescein control” value is -0.106% [at 46 µM] (inactive).

For the compound `COCCOC`, the “fluorescence, % of fluorescein control” value was -0.0311% (inactive).

As for `CC(CCc1ccc2c(c1)OCO2)NN` (stereo not given), the “fluorescence, % of fluorescein control” value is -0.084% [at 46 µM] (inactive).

For `CCCCCCCC/C=C\CCCCCCCC(=O)OC(CO)CO`, the “fluorescence, % of fluorescein control” value is 0.0675% (inactive).

Take `COc1cc2ncnc(Nc3ccc(F)c(Cl)c3)c2cc1OCCCN1CCOCC1`: the “fluorescence, % of fluorescein control” value is 0.0232% [at 46 µM] (inactive).

Turning to `CCCCCCCCCCCCCCCCBr`, the fluorescence, % of fluorescein control was 0.118% [at 18.6 µM] (inactive).

Regarding `C=CC(C)(C)CC(=O)OC`, the “fluorescence, % of fluorescein control” value is 0.057% (inactive).

`CC(=O)[C@H]1CC[C@H]2[C@@H]3C[C@H](C)C4=CC(=O)CC[C@]4(C)[C@H]3[C@@H](O)C[C@]12C`: the fluorescence, % of fluorescein control is -0.105% [at 18.6 µM] (inactive).

With `CC(C)(CCl)c1ccccc1`, the “fluorescence, % of fluorescein control” value was 0.0064% (inactive).

In the case of `COC(=O)CC(=O)C(C)(C)C`, the “fluorescence, % of fluorescein control” value is -0.06% (inactive).

Consider `Cc1nccn1-c1ccc(Sc2cccc(C3(C(N)=O)CCOCC3)c2)cc1`, for which the “fluorescence, % of fluorescein control” value is 0.0598% (inactive).

Take `Oc1ccc(Nc2ccccc2)cc1`: the “fluorescence, % of fluorescein control” value was -0.0245% (inactive).

On to `C[C@@H]1C[C@H]2[C@@H]3CCC4=CC(=O)C=C[C@]4(C)[C@@]3(F)[C@@H](O)C[C@]2(C)[C@H]1C(=O)CO`, for which the “fluorescence, % of fluorescein control” value was -0.0656% [at 46 µM] (inactive).

As to `CC(C)C(=O)O`, the “fluorescence, % of fluorescein control” value was -0.0284% (inactive).
